# Experimental data reported in PubChem BioAssay AID1645838 (ICCB-Longwood Screening Facility, Harvard Medical School, 2021).
# Several values for one entry are separate records, joined by “and”; a condition that tells them apart may be missing. Equal values may be shown once. In all, about 2,000 compounds went through this assay and about 100 (5%) were called active. This is one part of a sample in which actives are shown more often than they occur. Cut-off read from the data, not from the text of the source: active = z-score above about 2; inactive = the rest.
# Test: modulators of mitochondrial supercomplex assembly, cell-based, luminescence, Hoechst nuclei count (AID 1645838);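 note: control cybrid cells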;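 for z-score: higher means more mitochondrial supercomplex formation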
# Settings: Cells, luminescence/Hoechst cell count ratio, supercomplex reporter; for z-score: stronger effect = higher value; for cell count: measured here: cell number, Hoechst nuclei count
# [1] = library stock concentration (final well concentration not given) 46 uM
# [2] = library stock concentration (final well concentration not given) 278 uM
# [3] = library stock concentration (final well concentration not given) 1.67 mM
# [4] = library stock concentration (final well concentration not given) 10 mM
# [5] = library stock concentration (final well concentration not given) 80 uM
# [6] = library stock concentration (final well concentration not given) 400 uM
# [7] = library stock concentration (final well concentration not given) 2 mM
structure (smiles),measurement,setting,value
COc1cc(C(C)C)c2c(c1)S(=O)(=O)N(COc1cc(=O)n3cccc(OCCN4CCCCC4)c3n1)C2=O,z-score,[1],-0.456 (inactive)
same,z-score,[2],-0.0963 (inactive)
same,z-score,[3],-0.654 (inactive)
same,z-score,[4],-0.644 (inactive)
same,cell count,[1],7070
same,cell count,[2],6790
same,cell count,[3],6790
same,cell count,[4],5780
CC(=O)c1c(C)c2cnc(Nc3ccc(N4CCNCC4)cn3)nc2n(C2CCCC2)c1=O,z-score,[1],-0.186 (inactive)
same,z-score,[5],-0.0747 (inactive)
same,z-score,[2],0.0516 (inactive)
same,z-score,[6],0.049 (inactive)
same,z-score,[3],1.11 (inactive)
same,z-score,[7],0.264 (inactive)
same,z-score,[4],-0.00116 (inactive) and 1.25 (inactive)
same,cell count,[1],4850
same,cell count,[5],4290
same,cell count,[2],4600
same,cell count,[6],4340
same,cell count,[3],3490
same,cell count,[7],4140
same,cell count,[4],4170 and 3080
CN(C)C(=O)c1cc2cnc(Nc3ccc(N4CCNCC4)cn3)nc2n1C1CCCC1,z-score,[5],0.288 (inactive)
same,z-score,[6],0.657 (inactive)
same,z-score,[7],1.74 (inactive)
same,z-score,[4],2.33 (active)
same,cell count,[5],5680
same,cell count,[6],5400
same,cell count,[7],4600
same,cell count,[4],3840
CCCCC/C=C\C/C=C\C/C=C\C/C=C\CCCCN1C(=O)C=CC1=O,z-score,,0.0996 (inactive)
same,cell count,,4710
Nc1nc2c([nH]c(=O)n2[C@H]2C[C@H](O)[C@@H](CO)O2)c(=O)[nH]1,z-score,,-0.23 (inactive)
same,cell count,,5380
O=C(Nc1ccc(N2CCOCC2)cc1)c1n[nH]c2ccccc12,z-score,[5],0.294 (inactive)
same,z-score,[6],0.396 (inactive)
same,z-score,[7],-0.44 (inactive)
same,z-score,[4],0.0641 (inactive)
same,cell count,[5],5020
same,cell count,[6],4770
same,cell count,[7],4900
same,cell count,[4],4350
CCCCC[C@H](O)/C=C/[C@H]1C(=O)C[C@H](O)[C@@H]1CCCCCCCO,z-score,,0.644 (inactive)
same,cell count,,4950
O=C(Nc1cccc(Nc2ncc(Br)c(NCCc3cnc[nH]3)n2)c1)N1CCCC1,outcome,library stock 10 mM,inactive; censored for cell count
same,z-score,[1],-0.139 (inactive)
same,z-score,[5],-0.647 (inactive)
same,z-score,[2],0.0145 (inactive)
same,z-score,[6],-0.129 (inactive)
same,z-score,[3],3.24 (active)
same,z-score,[7],0.129 (inactive)
same,cell count,[1],5940
same,cell count,[5],4860
same,cell count,[2],6000
same,cell count,[6],4520
same,cell count,[3],2060
same,cell count,[7],3760
O=C(O)CCC/C=C\CC1C(=O)C[C@@H](O)[C@@H]1/C=C/[C@@H](O)COc1ccccc1 (some centres undefined),z-score,,0.988 (inactive)
same,cell count,,5150
CCN(CC)C(=O)CCC/C=C\C[C@@H]1[C@@H](/C=C/[C@@H](O)CCc2ccccc2)[C@H](O)C[C@@H]1O,z-score,,0.309 (inactive)
same,cell count,,5000
CCCCCCCC/C=C\CCCCCCCCCCCC(N)=O,z-score,,-0.128 (inactive)
same,cell count,,5640
CCCCCCCCCCCCCCCCCC(=O)NCCO,z-score,,-0.675 (inactive)
same,cell count,,6070
O=C(C(=O)c1ccc(Cl)cc1)c1ccc(Cl)cc1,z-score,[1],0.501 (inactive)
same,z-score,[2],0.0434 (inactive)
same,z-score,[3],0.0353 (inactive)
same,z-score,[4],-0.186 (inactive)
same,cell count,[1],6500
same,cell count,[2],6290
same,cell count,[3],6800
same,cell count,[4],6380
NC(=NCC[C@H](N)C(=O)O)NO,z-score,,-0.121 (inactive)
same,cell count,,4620
CCCCC/C=C\C/C=C\C/C=C\C/C=C\CCCCNC(=O)c1ccc(O)cc1,z-score,,-0.229 (inactive)
same,cell count,,5700
CCN(CC)c1ccc(C=NNC(=O)c2ccc(O)cc2)cc1,z-score,[1],-0.275 (inactive)
same,z-score,[2],-0.201 (inactive)
same,z-score,[3],-0.4 (inactive)
same,z-score,[4],2.2 (active)
same,cell count,[1],6830
same,cell count,[2],6590
same,cell count,[3],6690
same,cell count,[4],3360
CCC(=C(CC)c1ccc(O)cc1)c1ccc(O)cc1,z-score,[5],0.303 (inactive)
same,z-score,[6],0.161 (inactive)
same,z-score,[7],-0.198 (inactive)
same,z-score,[4],-1.11 (inactive)
same,cell count,[5],5780
same,cell count,[6],5910
same,cell count,[7],5930
same,cell count,[4],5450
CC(OC1OCCN(Cc2n[nH]c(=O)[nH]2)C1c1ccc(F)cc1)c1cc(C(F)(F)F)cc(C(F)(F)F)c1 (centres undefined),z-score,[5],-0.483 (inactive)
same,z-score,[6],-0.157 (inactive)
same,z-score,[7],-0.324 (inactive)
same,z-score,[4],1.44 (inactive)
same,cell count,[5],5120
same,cell count,[6],5200
same,cell count,[7],4790
same,cell count,[4],2820
CCCCCCCC/C=C\CCCCCCCC(=O)N[C@@H](CO)C(=O)O,z-score,,0.0618 (inactive)
same,cell count,,5160
Cc1nnsc1C(=O)Nc1ccc(-n2nc(C(F)(F)F)cc2C(F)(F)F)cc1,z-score,,0.284 (inactive)
same,cell count,,4970
NCC(=O)Nc1ccc(-n2nc(C(F)(F)F)cc2-c2ccc3c(ccc4ccccc43)c2)cc1,outcome,library stock 10 mM,inactive; censored for cell count
same,z-score,[5],-0.354 (inactive)
same,z-score,[6],-0.201 (inactive)
same,z-score,[7],4.63 (active)
same,cell count,[5],6120
same,cell count,[6],5230
same,cell count,[7],2710
CCCCCCCCCCCCCCC(=O)NCCO,z-score,[1],-0.0121 (inactive)
same,z-score,[2],0.19 (inactive)
same,z-score,[3],-0.219 (inactive)
same,z-score,[4],0.291 (inactive)
same,cell count,[1],6780
same,cell count,[2],6410
same,cell count,[3],7210
same,cell count,[4],6620
CC(=O)c1cccc(NC(=O)CN2CCc3cc4c(cc3C2)OCCCO4)c1,z-score,[5],0.0242 (inactive)
same,z-score,[6],0.451 (inactive)
same,z-score,[7],-0.169 (inactive)
same,z-score,[4],0.0588 (inactive)
same,cell count,[5],4960
same,cell count,[6],4830
same,cell count,[7],4760
same,cell count,[4],4740
COc1cc2nc(N3CCCN(C)CC3)nc(NC3CCN(Cc4ccccc4)CC3)c2cc1OC,z-score,,-0.382 (inactive)
same,z-score,[1],-0.481 (inactive)
same,z-score,[2],-0.471 (inactive)
same,z-score,[3],0.298 (inactive)
same,z-score,[4],10.9 (active)
same,cell count,,5260
same,cell count,[1],6510
same,cell count,[2],6560
same,cell count,[3],5890
same,cell count,[4],2180
COc1cc2c(NC3CCN(CC4CCCCC4)CC3)nc(N3CCCN(C(C)C)CC3)nc2cc1OCCCN1CCCCC1,outcome,library stock 10 mM,inactive; censored for cell count
same,z-score,[5],-0.365 (inactive)
same,z-score,[6],-0.622 (inactive)
same,z-score,[7],0.193 (inactive)
same,cell count,[5],6230
same,cell count,[6],6560
same,cell count,[7],4370
COc1cc2c(NC3CCN(C(C)C)CC3)nc(C3CCCCC3)nc2cc1OCCCN1CCCC1,z-score,[1],-0.551 (inactive)
same,z-score,[2],-0.34 (inactive)
same,z-score,[3],-0.454 (inactive)
same,z-score,[4],0.796 (inactive)
same,cell count,[1],6710
same,cell count,[2],5680
same,cell count,[3],6450
same,cell count,[4],1730
CCCCCC(=O)CC[C@H]1C(=O)C=C[C@@H]1C/C=C\CCCC(=O)O,z-score,,1.09 (inactive)
same,cell count,,5090
CC(C)(C)OC(=O)N1CCC(OC2CCNCC2)CC1,z-score,[5],0.0198 (inactive)
same,z-score,[6],0.196 (inactive)
same,z-score,[7],0.447 (inactive)
same,z-score,[4],0.428 (inactive)
same,cell count,[5],4690
same,cell count,[6],4710
same,cell count,[7],4640
same,cell count,[4],4420
Cc1cc(CS(=O)(=O)c2ccccc2)cc(OCc2ccc(CN3CCCC3CO)cc2)c1 (centres undefined),z-score,[1],-0.0615 (inactive)
same,z-score,[2],-0.164 (inactive)
same,z-score,[3],-0.0708 (inactive)
same,z-score,[4],-0.221 (inactive)
same,cell count,[1],5870
same,cell count,[2],5750
same,cell count,[3],5420
same,cell count,[4],5130
CCCCCCCCCCCCC/C=C/[C@@H](O)[C@H](CO)NC(=O)CCCCC,z-score,,-0.258 (inactive)
same,cell count,,5330
Cc1ccc(C(=O)NCCCCCC(=O)Nc2ccccc2N)cc1,z-score,[5],0.128 (inactive)
same,z-score,[6],0.271 (inactive)
same,z-score,[7],0.708 (inactive)
same,z-score,[4],4.86 (active)
same,cell count,[5],5180
same,cell count,[6],5260
same,cell count,[7],4840
same,cell count,[4],3070
CN(C)c1ccc(C(=O)NCCCCCC(=O)NO)cc1,z-score,,0.156 (inactive)
same,cell count,,5320
CN(C)c1ccc(C(=O)NCCCCCCC(=O)NO)cc1,z-score,,6.25 (active)
same,cell count,,3650
Cc1ccc(NC(=O)CCCCCC(=O)Nc2ccccc2N)cc1,z-score,,1.29 (inactive)
same,cell count,,4790
CC(/C=C/C(=O)NO)=C\[C@@H](C)C(=O)c1ccc(N(C)C)cc1,outcome,,inactive; censored for cell count
CCOC(=O)NCCCC(=O)NCCc1ccccc1,z-score,[1],-0.07 (inactive)
same,z-score,[2],-0.00876 (inactive)
same,z-score,[3],-0.143 (inactive)
same,z-score,[4],-0.14 (inactive)
same,cell count,[1],5970
same,cell count,[2],5710
same,cell count,[3],5220
same,cell count,[4],5550
CCCCC[C@H](O)/C=C/[C@@H]1[C@@H](CCCCCCC(=O)O)[C@H](O)C[C@@H]1O,z-score,,-0.12 (inactive)
same,cell count,,5440
CC(C)CC[C@@H](O)[C@@H](C)C1CCC2C3CC=C4C[C@@H](O)CC[C@]4(C)C3CC[C@@]21C (some centres undefined),z-score,,-0.379 (inactive)
same,cell count,,5080
COC(=O)CCC[C@H](O)[C@H](O)CO,z-score,,-0.313 (inactive)
same,cell count,,5480
CCCCCC/C=C\CCCC(=O)CC(=O)N[C@H]1CCOC1=O,z-score,,0.196 (inactive)
same,cell count,,5220
CCCCC(C)(C)[C@H](O)/C=C/[C@H]1[C@H](O)CC(=O)[C@@H]1CCCCCCC(=O)O,z-score,,-0.22 (inactive)
same,cell count,,5310
O=C(O)c1cc(C(F)(F)F)ccc1N1CCC(OCc2ccccn2)C1 (centres undefined),z-score,[5],-0.188 (inactive)
same,z-score,[6],-0.142 (inactive)
same,z-score,[7],-0.236 (inactive)
same,z-score,[4],-0.254 (inactive)
same,cell count,[5],6080
same,cell count,[6],6070
same,cell count,[7],6240
same,cell count,[4],5970
CCCCC[C@H](O)/C=C/[C@H]1CCC(=O)[C@@H]1C/C=C\CCCC(=O)O,z-score,,0.602 (inactive)
same,cell count,,5430
Cc1c(-c2ccc(-c3ccccc3F)cc2)nc2ccc(F)cc2c1C(=O)O,outcome,library stock 10 mM,inactive; censored for cell count
same,z-score,[5],-0.011 (inactive)
same,z-score,[6],9.53 (active)
same,z-score,[7],9.71 (active)
same,cell count,[5],5350
same,cell count,[6],2330
same,cell count,[7],1790
Cc1c(Cc2ccc3ccccc3n2)c2cc(F)ccc2n1CC(=O)O,z-score,[5],-0.574 (inactive)
same,z-score,[6],-0.436 (inactive)
same,z-score,[7],-0.171 (inactive)
same,z-score,[4],-0.183 (inactive)
same,cell count,[5],6030
same,cell count,[6],6070
same,cell count,[7],6110
same,cell count,[4],5700
CCC(NC(=O)c1c(C)c(-c2ccccc2)nc2ccccc12)c1ccccc1 (centres undefined),z-score,[5],-0.542 (inactive)
same,z-score,[6],-0.315 (inactive)
same,z-score,[7],-0.402 (inactive)
same,z-score,[4],-0.409 (inactive)
same,cell count,[5],7010
same,cell count,[6],6770
same,cell count,[7],6520
same,cell count,[4],5870
O=C(O)CCC/C=C/C[C@@H]1[C@@H](CC[C@@H](O)CCc2ccccc2)[C@H](O)C[C@@H]1O,z-score,,-0.13 (inactive)
same,cell count,,5360
CC(C)(C)C(=O)Nc1ccccc1,z-score,,-0.189 (inactive)
same,cell count,,5010
O=C(CCCCCCC(=O)Nc1ccccc1)NO,z-score,,0.328 (inactive)
same,outcome,library stock 10 mM,inactive; censored for cell count
same,z-score,[5],0.428 (inactive)
same,z-score,[6],2.1 (active)
same,z-score,[7],10.2 (active)
same,cell count,,5300
same,cell count,[5],5490
same,cell count,[6],4770
same,cell count,[7],3220
Nc1ccccc1NC(=O)CCCCCCC(=O)Nc1ccccc1,z-score,,0.265 (inactive)
same,cell count,,5570
